Rows were chosen to be rich in hits. Some 8.7% of all compounds tested hit in one or more screens of this group.
Sfp PPTase inh = qHTS Assay for Inhibitors of Bacillus subtilis Sfp phosphopantetheinyl transferase (PPTase). 4'-phosphopantetheinyl transferase ffp (Bacillus subtilis), Q9F4F7. Biochemical Sfp PPTase activity, qHTS. Potency, µM, usual class: inhibitors. 3.5% of 310,000 active. AID 1490, 2009;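 note: the enzyme is Sfp with the accession as filed and its product quenches rhodamine fluorescence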
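Step 1, compound plus 15 nM Sfp-PPTase, 15 min, room temperature. Step 2, add rhodamine-CoA (5 uM) and BHQ-2-YbbR (12.5 uM). Step 3, read 525/598 nm fluorescence at 0 and 30 min.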
HP1b binding inh = HTS for Inhibitors of HP1-beta Chromodomain Interactions with Methylated Histone Tails | Chromobox protein homolog 1 (Homo sapiens), P83916 | AlphaScreen HP1-beta / biotin-H3K9me3 peptide binding | Potency, µM (doses to about 114 µM), actives largely listed as inhibitors | 0.56% of 390,000 active; note: nearly all actives have a fitted effect of over 70% in size
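Compound inhibition of the preformed complex between 50 nM HP1-beta and 50 nM biotinylated H3K9me3 peptide was read by AlphaScreen. Buffer was PBS pH 7.4 with 0.01% Tween-20. Incubations ran 30 min at room temperature, with 10 ug/mL donor/acceptor beads.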
JMJD2A Tudor inh = qHTS Assay for Inhibitors of JMJD2A-Tudor Domain; Lysine-specific demethylase 4A (Homo sapiens), O75164; AlphaScreen JMJD2A-Tudor / H3K4me3 peptide binding; Potency, µM (top dose mostly 114 µM), usual class: inhibitors; 4.4% of 390,000 active; note: nearly all actives have a fitted effect of over 50% in size
ALOX12 inh = Primary qHTS assay for inhibitors of human arachidonate 12S-lipoxygenase (ALOX12): Round 2; 1.1% of 580,000 active; Polyunsaturated fatty acid lipoxygenase ALOX12 (Homo sapiens), P18054; purified 12hLO, xylenol orange hydroperoxide absorbance; Potency, µM (titrated, usually from 108 µM), actives largely listed as inhibitors
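Hydroperoxide product was detected by ferrous iron/xylenol orange as the 573 to 405 nm absorbance ratio. Arachidonic acid at 40 uM (final) was turned over for 30 min at room temperature by 150 nM human 12hLO, pH 7.0 Hepes buffer, after 15 min compound preincubation.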
G9a block = qHTS Assay for Inhibitors of Histone Lysine Methyltransferase G9a; G9a H3K9 monomethylation, AlphaScreen, 2 h; Potency, µM (series often up to 102 µM), most hits filed as inhibitors; 8.8% of 350,000 active; AID 504332, 2011; note: nearly all actives have a fitted effect of over 75% in size
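Quantitative HTS format: methyltransferase activity on a biotin-tagged H3K9 peptide is measured by AlphaScreen, using a rabbit anti-monomethyl-H3K9 antibody with streptavidin donor and anti-IgG acceptor beads. Final levels are 20 nM enzyme, 500 nM peptide, 20 uM SAM; 2 h RT.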
BAZ2B inh = qHTS Assay for Inhibitors of BAZ2B; Bromodomain adjacent to zinc finger domain protein 2B (Homo sapiens), Q9UIF8; AlphaScreen BAZ2B-H3K14Ac peptide displacement; Potency, µM (highest dose often 114 µM), hits mostly inhibitors; 4.4% of 360,000 active; note: nearly all actives have a fitted effect of over 60% in size
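AlphaScreen displacement: compounds (up to 110uM) incubated 30 min at room temperature with a preformed 50 nM BAZ2B/50 nM biotinylated H3K14Ac peptide complex in PBS pH 7.4 with Tween-20. Donor and acceptor beads at 10 ug/mL final added, 20 min light-protected before reading.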
A number is an active result; . = inactive; ? = inconclusive; / = no result given; [ ] = remark or other dose. Calls come from the whole dose curve; as a rule, active = well fitted curve in the direction sought with a large enough effect; inconclusive = small, poorly fitted or top-dose-only effect, or another doubt; inactive = no such curve, though single readings can be large; an effect the other way counts as inactive or inconclusive.

SMILES | Sfp PPTase inh | HP1b binding inh | JMJD2A Tudor inh | ALOX12 inh | G9a block | BAZ2B inh
O=C(CSc1ccccc1)N1CCN(c2ccccn2)CC1 | . | . | ? | . | . | .
Cn1ccnc1C(O)(CC(=O)Nc1ccccc1)C(F)(F)F (stereo not drawn) | / | / | / | . | / | /
C/C(OC(=O)C12CC3CC(CC(C3)C1)C2)=C1/CCOC1=O | / | / | / | . | / | /
CCN1CCN(C(=O)c2ccc(Cl)c(S(=O)(=O)N(C)c3ccccc3)c2)CC1 | / | . | . | . | 18µM | .
COc1ccc(N/N=C(\C#N)C(=N)N2CCOCC2)cc1 | . | . | . | . | 28µM | .
Cc1cc2cc3c(cc2nc1SCC(=O)O)OCCO3 | . | . | . | . | . | .
O=C(NCc1cccc(C(F)(F)F)c1)OCC(F)(F)F | / | / | / | . | / | /
O=C1c2ccc(O)c(O)c2C(=O)c2c(O)ccc(O)c21 | . | / | / | / | ? | /
COc1ccc2c(c1OC)C(=O)OC2OC (stereo not drawn) | / | / | / | . | / | /
O=C(OCC(=O)C12CC3CC(CC(C3)C1)C2)c1ccccc1Sc1ccc(C(F)(F)F)cc1[N+](=O)[O-] | / | / | / | . | / | /
Cc1sc2nc(CSCC(=O)Nc3ccc(Cl)cc3F)[nH]c(=O)c2c1C | / | . | . | . | . | .
O=C(O)c1ccc2c(c1)C(=O)/C(=C\c1ccco1)C2=O | 22.4µM | ? | 25.1µM | ? | 8.91µM | 35.5µM
Cc1ccc(OCCCCNC(C)c2ccccc2)c(C)c1 (stereo not drawn) | . | . | 20µM | 4.5µM | 11µM | ?
C=CCOc1ccc2ccccc2c1CNn1cn[nH]c1=S | . | . | ? | ? | / | .
CC(C)/C=N/Nc1nc(-c2ccc(Br)cc2)cs1 | 79µM | . | . | . | . | ?
O=C(COC(=O)c1cc(Br)ccc1O)Nc1cc(S(=O)(=O)N2CCCC2)ccc1Cl | 56µM | . | . | . | . | /
Cc1cc2c(OCC(O)CNCc3ccco3)cccc2[nH]1 (stereo not drawn) | . | . | . | . | .[12.7 µM] | .
CCNC(=S)Nc1cc(C)ccn1 | ? | . | . | . | 1µM | .
COc1cc2oc(=O)c(CC(=O)N3CCC(O)(c4ccc(Cl)cc4)CC3)c(C)c2cc1OC | / | / | / | . | / | /
Cn1c(=O)c2cn3c(c2n(C)c1=O)C(c1ccccc1)CC(c1ccccc1)=N3 (stereo not drawn) | . | . | ? | ? | 8.91µM | ?
c1ccc2oc(SCc3cn4ccsc4n3)nc2c1 | 50µM | . | ? | . | ? | .
CCOc1ccccc1CNC(=O)c1nnn2cc(C)[nH]c(=O)c12 | / | / | / | . | / | /
COc1ccc(CC(=O)Nc2c(C(=O)N3CCN(c4ccccc4OC)CC3)oc3ccccc23)cc1OC | . | . | ? | . | 35µM | ?
Cc1ccc2c(c1)nnn2C1CCN(CC(=O)c2ccc(Cl)cc2)CC1 | . | . | . | ? | 45µM | .
COC(=O)c1[nH]c(C)c(/C(O)=C2\C(=O)C(=O)N(CCN(C)C)C2c2ccc(OC)cc2)c1C (stereo not drawn) | . | / | / | / | . | /
SMILES | Sfp PPTase inh | HP1b binding inh | JMJD2A Tudor inh | ALOX12 inh | G9a block | BAZ2B inh
Cc1cccc(NC(=S)NN=C2CCCC2)c1 | / | / | / | 14µM | / | /
O=S(=O)(c1ccc(NC(=S)N2CCOCC2)cc1)N1CCCCC1 | / | / | / | . | / | /
Nc1cc(S(=O)(=O)Nc2ccccc2Cl)ccc1N1CCCCC1 | / | ? | ? | 28.2µM | / | /
COc1ccc(NS(=O)(=O)c2ccc3[nH]c4c(c3c2)CCCC4)cc1OC | / | ? | 45µM | ? | 11µM | ?
CCOC(=O)N1CCN(CC(=O)c2ccc3c(c2)CCN3C(C)=O)CC1 | . | . | . | . | 31.6µM | .
Cc1c(C(=O)N(C)c2ccccc2)sc2nc3n(c(=O)c12)CCCCC3 | / | / | / | . | / | /
CC1CC(C)C[N+](=C2C=C(N3CCCC3)CC(C)(C)C2)C1 (stereo not drawn) | . | ? | 18µM | . | ? | .
O=C(c1cn[nH]c1-n1cnnn1)N1C[C@H](CO)C[C@H](CN2CCCC2)C1 | / | / | / | . | / | /
c1csc(CNc2cc(-c3ccoc3)ncn2)c1 | 31.6µM | / | / | ? | .[0.501 µM] | /
O=c1c2ccccc2nc(-c2ccccc2)n1Cc1ccco1 | . | . | . | . | ? | .
N#Cc1nc(-c2ccco2)oc1N1CCN(Cc2ccccc2)CC1 | . | . | ? | ? | ? | 50.1µM
C=CCn1c(Cc2csc(N)n2)nnc1SCC(=O)Nc1ccc(C(=O)OCC)cc1 | . | . | 79µM | . | . | 22µM
CS(=O)(=O)c1ccc(S(=O)(=O)N2CCC3(CCCNC3)C2)cc1 (stereo not drawn) | / | / | / | . | / | /
COC(=O)c1ccc2c(c1O)C(=O)c1ccccc1C2=O | ? | . | ? | . | 13µM | ?
COc1ccc(NC(=O)c2ccc3c(c2)NC(=O)CS3)cc1 | / | . | 56µM | . | ? | .
Cc1cc(C(=O)OCC(=O)N2CCOCC2)c2ccccc2n1 | . | ? | 35µM | ? | . | .
O=C(CCCc1ccccc1)Nc1cccc(-c2nnc3n2CCCC3)c1 | / | / | / | . | / | /
O=C(NNC(=O)c1ccc(NC(=O)c2ccccc2)cc1)c1ccc(F)cc1 | . | . | . | . | ? | .
Fc1ccc(N/N=C/c2ccc(N3CCOCC3)cc2)c(F)c1 | . | ? | ? | ? | 10µM | ?
CCC(C)C1=CC(=Nc2c(C)n(C)n(-c3ccccc3)c2=O)C=C(C(C)CC)C1=O (stereo not drawn) | . | . | ? | . | ? | 3.5µM
CCOC(=O)C(CC(C(=O)OCC)C(=O)OCC)C(=O)OCC | / | / | / | . | / | /
CC(C)(C)c1ccc(C2CC2C(=O)N/N=C\c2ccc[nH]2)cc1 (stereo not drawn) | . | ? | 56.2µM | . | 39.8µM | ?
COc1ccc(NC(=O)CN(CC(=O)Nc2ccc(OC)cc2)C(C)(C)CO)cc1 | . | . | . | . | 71µM | .
CN1CC(=O)N(c2ccc([N+](=O)[O-])cc2)Cc2c1ncnc2N1CCN(c2ncccn2)CC1 | / | / | / | . | / | /

Screens from PubChem BioAssay.
